The results in this text go back to PubChem BioAssay (NCI).

Test in all cases: NCI-60 one-dose screen, 48 h (100 = growth as untreated, 0 = no growth, -100 = all killed)
In one test the test system is HCT-15 colon. The conditions noted are these: 10 µM unless noted.
The test system of the next test is HT29 colon. The following applies: 10 µM unless noted.
In the next test the test system is SNB-75 CNS. The conditions noted are these: 10 µM unless noted.
Another test concerns SNB-19 CNS. The conditions noted are these: 10 µM unless noted.
Another test has as its system U251 CNS. The conditions noted are these: 10 µM unless noted.
The subject of a further test is PC-3 prostate. The conditions noted are these: 10 µM unless noted.
The subject of a further test is SK-MEL-5 melanoma. The conditions noted are these: 10 µM unless noted.
The next test deals with UACC-62 melanoma. The conditions noted are these: 10 µM unless noted.
A further test concerns LOX IMVI melanoma. The following applies: 10 µM unless noted.
The subject of the next test is SK-MEL-28 melanoma. The following applies: 10 µM unless noted.
In the next test the test system is SK-MEL-2 melanoma. The conditions noted are these: 10 µM unless noted.
The test system of the next test is EKVX NSCLC. The following applies: 10 µM.
The test system of a further test is UO-31 renal. The following applies: 10 µM unless noted.
The next test has as its system TK-10 renal. The conditions noted are these: 10 µM unless noted.
The subject of a further test is ACHN renal. The following applies: 10 µM unless noted.
A further test concerns CAKI-1 renal. The following applies: 10 µM unless noted.
The test system of a further test is A498 renal. The conditions noted are these: 10 µM unless noted.
Another test deals with CCRF-CEM leukemia. The following applies: 10 µM.
Another test has as its system MOLT-4 leukemia. The following applies: 10 µM unless noted.
In a further test the test system is SN12C renal. The following applies: 10 µM unless noted.

This is part of a sample that, as a whole, favours compounds with a hit. Of some 83,000 tested, about 20% had one in any assay.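 The endpoint reported here, percent growth, reads 100 for growth as untreated, 0 for no net growth and -100 for all cells dead.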 Values without a mark were called inactive. Activity calls are given as the source filed them. Rule for the calls: active = growth percent below 10; inactive = the rest.

Regarding `CCOP1(=O)CC(C)=C(Cl)C(P(=O)(O)O)C1` (stereo not drawn), the growth in the test on HCT-15 colon is 98.3%; in the test on HT29 colon it was 104%; in the test with SNB-75 CNS, 82.4%; in the test with SNB-19 CNS, 106%; with U251 CNS, 99.7%; with PC-3 prostate, 95.6%. For the same molecule, the growth was 109% in the test with SK-MEL-5 melanoma; 95.5% in the test with UACC-62 melanoma; 94.1% with LOX IMVI melanoma; 93.7% in the test with SK-MEL-28 melanoma; 109% in the test with SK-MEL-2 melanoma; 102% in the test with EKVX NSCLC. Also, the growth with UO-31 renal is 42.5%; in the test with TK-10 renal, 117%; in the test on ACHN renal it was 101%; with CAKI-1 renal it was 110%; with A498 renal it was 113%; in the test with CCRF-CEM leukemia it was -35.6% (active). Also, the growth in the test on MOLT-4 leukemia is 89.9%.
Consider `COc1ccc(C(O)(c2ccccc2)C(C(=O)O)c2ccccc2)cc1` (stereo not drawn), for which the growth in the test with HCT-15 colon is 107%; in the test on HT29 colon it was 91.3%; in the test with SNB-75 CNS, 94.6%; in the test on SNB-19 CNS, 96.9%; in the test with U251 CNS, 116%; in the test on PC-3 prostate, 85.8%. Moreover, the growth with SK-MEL-5 melanoma is 102%; in the test on UACC-62 melanoma it was 93.6%; with LOX IMVI melanoma it was 96.7%; with SK-MEL-28 melanoma, 112%; with SK-MEL-2 melanoma, 104%; in the test with EKVX NSCLC, 111%. In addition, the growth was 100% in the test with SN12C renal; 105% in the test on TK-10 renal; 106% with ACHN renal; 102% with CAKI-1 renal; 102% in the test on MOLT-4 leukemia.
`COCC(=O)NNc1[nH]c(-c2ccc(OC)cc2)cc1C#N`: the growth in the test with HCT-15 colon was 107%; in the test on HT29 colon, 110%; in the test on SNB-75 CNS, 120%; in the test on SNB-19 CNS it was 114%; in the test on U251 CNS, 103%; in the test with PC-3 prostate it was 97%. In addition, the growth is 117% in the test with SK-MEL-5 melanoma; 99.4% in the test with UACC-62 melanoma; 110% in the test on LOX IMVI melanoma; 120% in the test on SK-MEL-28 melanoma; 108% with SK-MEL-2 melanoma; 112% in the test with EKVX NSCLC. Also, the growth was 95.4% in the test with UO-31 renal; 92.7% with TK-10 renal; 110% with ACHN renal; 105% with CAKI-1 renal; 116% in the test on A498 renal; 55.9% in the test with CCRF-CEM leukemia. In addition, in the test with MOLT-4 leukemia, the growth was 81.8%.
Take `CC(=O)Nc1nc(C)c(C(=O)N/N=C/c2cccs2)s1`: the growth with HCT-15 colon was 101%; with HT29 colon, 95%; in the test with SNB-75 CNS it was 72%; with SNB-19 CNS, 96.8%; with U251 CNS, 98.6%; in the test with PC-3 prostate, 101%. The growth with SK-MEL-5 melanoma was 97.7%; in the test on UACC-62 melanoma it was 80.1%; with LOX IMVI melanoma it was 93.2%; with SK-MEL-28 melanoma, 95.5%; in the test with SK-MEL-2 melanoma it was 19.3%; with EKVX NSCLC, 107%. Further, the growth was 79.8% in the test on UO-31 renal; 144% in the test on TK-10 renal; 95.9% in the test with ACHN renal; 111% in the test on CAKI-1 renal; 92.4% in the test on A498 renal; 84.6% in the test with CCRF-CEM leukemia. Further, the growth in the test on MOLT-4 leukemia was 84.1%.
Take `COc1ccc(OC)c(Cn2cc3c(c2)-c2oncc2CC3)c1`: the growth was 31.1% in the test with HCT-15 colon; 22.3% with HT29 colon; -1.67% (active) in the test with SNB-75 CNS; 50.6% in the test with SNB-19 CNS; 37.8% in the test on U251 CNS; 45.5% in the test with PC-3 prostate. Further, the growth is 20% with SK-MEL-5 melanoma; 53% in the test on UACC-62 melanoma; 35.4% in the test on LOX IMVI melanoma; 50.1% in the test with SK-MEL-28 melanoma; 45% in the test on SK-MEL-2 melanoma; 42% in the test with EKVX NSCLC. Also, the growth is 41.9% in the test with UO-31 renal; 68.9% in the test on TK-10 renal; 55.8% in the test on ACHN renal; 12.5% in the test with CAKI-1 renal; 24.2% with A498 renal; 16% in the test on CCRF-CEM leukemia. In the test with MOLT-4 leukemia, the growth was 28.7%.
As for `COc1ccc(C(=O)c2no[n+]([O-])c2C(=O)c2ccc(OC)cc2)cc1`, the growth is 20.1% in the test on HCT-15 colon; 10.1% with HT29 colon; -99.3% (active) in the test on SNB-75 CNS; 97.7% with SNB-19 CNS; 35.9% in the test on U251 CNS; -37.7% (active) with PC-3 prostate. Besides, the growth in the test on SK-MEL-5 melanoma is 85.5%; in the test on UACC-62 melanoma it was 78.9%; in the test with LOX IMVI melanoma, -69.2% (active); in the test on SK-MEL-28 melanoma, 109%; with SK-MEL-2 melanoma, 93%; in the test on EKVX NSCLC it was 64.8%. Moreover, the growth was -100% (active) in the test on UO-31 renal; 5.22% (active) in the test on TK-10 renal; -47% (active) in the test on ACHN renal; 116% in the test on A498 renal; -68.7% (active) in the test with CCRF-CEM leukemia; -80.1% (active) in the test on MOLT-4 leukemia.
Consider `c1ccc(-c2cn3ccnc3c(-c3ccc4ncn(C5CCCCC5)c4c3)n2)cc1`, for which the growth was 48.4% in the test with HCT-15 colon; 51.7% in the test on HT29 colon; 55.6% in the test with SNB-75 CNS; 77.1% with SNB-19 CNS; 62.7% in the test with U251 CNS; 7.96% (active) in the test on PC-3 prostate. For the same molecule, the growth in the test on SK-MEL-5 melanoma was 63.5%; in the test with UACC-62 melanoma, 34.4%; in the test with LOX IMVI melanoma, 60.4%; in the test with SK-MEL-28 melanoma it was 82%; in the test on SK-MEL-2 melanoma, 83.5%; in the test on EKVX NSCLC it was 75.8%. For the same molecule, the growth in the test on TK-10 renal is 97.7%; in the test with ACHN renal it was 64.1%; in the test with A498 renal, 73.9%; in the test with CCRF-CEM leukemia, 18.7%; in the test with MOLT-4 leukemia, 32.3%.
With `CCS(=O)(=O)N[C@@H]1O[C@H](COC(C)=O)C(OC(C)=O)[C@H](OC(C)=O)C1OC(C)=O` (stereo partly drawn), the growth with HCT-15 colon was 93.8%; in the test on HT29 colon, 102%; with SNB-75 CNS, 93.9%; in the test on SNB-19 CNS, 115%; in the test on U251 CNS, 97.7%; in the test with PC-3 prostate, 102%. Further, the growth is 105% with SK-MEL-5 melanoma; 110% with UACC-62 melanoma; 92.8% in the test with LOX IMVI melanoma; 108% with SK-MEL-28 melanoma; 106% with SK-MEL-2 melanoma; 99.1% in the test on EKVX NSCLC. Also, the growth is 94.6% with UO-31 renal; 97.4% in the test with TK-10 renal; 101% in the test with ACHN renal; 94.8% in the test with CAKI-1 renal; 106% with MOLT-4 leukemia.
Regarding `CC1=C(C)C(=O)C(C(C)C2=C(C)C(=O)C(C)=C(C)C2=O)=C(C)C1=O`, the growth was 99.7% with HCT-15 colon; 68.7% in the test with HT29 colon; 96.6% in the test with SNB-75 CNS; 99% with SNB-19 CNS; 81% with U251 CNS; 52.4% with PC-3 prostate. Besides, the growth in the test on SK-MEL-5 melanoma was 75%; in the test on UACC-62 melanoma it was 85%; with LOX IMVI melanoma, 81%; in the test with SK-MEL-28 melanoma, 117%; in the test with SK-MEL-2 melanoma, 97.8%; with EKVX NSCLC, 61.7%. Moreover, the growth in the test on SN12C renal was 120%; in the test with TK-10 renal, 75.7%; in the test with ACHN renal, 110%; with CAKI-1 renal it was 142%; in the test with A498 renal, 84.6%; in the test with MOLT-4 leukemia, 32.9%.
